# The supplement of paper PMC8728848
# Shown is part of a subset that was picked to be rich in the strongest signals.
# Tests used:
# Test in all cases: glycan array binding signal (z-score within array); higher = stronger binding
# Conditions in all cases: glycan notation: IUPAC condensed, linker removed
# [1] = target: Fuc(a1-2)Gal(b1-3)GalNAc(b1-4)[Neu5Ac(a2-3)]Gal(b1-4)Glc
# Procedure, shortened: (§1)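 From the Consortium for Functional Glycomics database, 3228 arrays were curated, keeping only those whose protein sequence was available. Binding is given as a within-array Z-score averaged across arrays sharing a protein sequence and across linkers. Negative Z-scores can be read as non-binding.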
# [2] = target: Fuc(a1-2)Gal(b1-4)GlcNAc(b1-3)Gal(b1-4)GlcNAc(b1-2)Man(a1-3)[Fuc(a1-2)Gal(b1-4)GlcNAc(b1-3)Gal(b1-4)GlcNAc(b1-2)Man(a1-6)]Man(b1-4)GlcNAc(b1-4)GlcNAc
# Procedure, shortened: as §1
# [3] = target: Fuc(a1-2)Gal(b1-4)[Fuc(a1-3)]GlcNAc(b1-3)Gal(b1-4)[Fuc(a1-3)]GlcNAc(b1-3)Gal(b1-4)[Fuc(a1-3)]GlcNAc
# Procedure, shortened: as §1
# [4] = target: Fuc(a1-2)[Gal(a1-3)]Gal(b1-4)GlcNAc(b1-3)GalNAc
# Procedure, shortened: as §1
# [5] = target: Fuc(a1-2)[Gal(a1-3)]Gal(b1-4)GlcNAc(b1-3)[Fuc(a1-2)[Gal(a1-3)]Gal(b1-4)GlcNAc(b1-6)]GalNAc
# Procedure, shortened: as §1
# [6] = target: Fuc(a1-2)[GalNAc(a1-3)]Gal(b1-4)GlcNAc(b1-2)Man
# Procedure, shortened: as §1
# [7] = target: Fuc(a1-2)[GalNAc(a1-3)]Gal(b1-4)GlcNAc(b1-6)GalNAc
# Procedure, shortened: as §1
# [8] = target: Fuc(a1-3)[Gal3S(b1-4)]GlcNAc6S
# Procedure, shortened: as §1
# Fuc(b1-3)GlcNAc = target: Fuc(b1-3)GlcNAc
# Procedure, shortened: as §1
# Gal(a1-3)Gal(b1-4)GlcNAc = target: Gal(a1-3)Gal(b1-4)GlcNAc
# Procedure, shortened: as §1
# [9] = target: Gal(a1-4)Gal(b1-4)GlcNAc(b1-3)Gal(b1-4)Glc
# Procedure, shortened: as §1
# [10] = target: Gal(b1-3)GalNAc(a1-3)[Fuc(a1-2)]Gal(b1-4)Glc
# Procedure, shortened: as §1
# [11] = target: Gal(b1-3)GalNAc(a1-3)[Fuc(a1-2)]Gal(b1-4)GlcNAc
# Procedure, shortened: as §1
# [12] = target: Gal(b1-3)GlcNAc(a1-3)Gal(b1-4)GlcNAc
# Procedure, shortened: as §1
# [13] = target: Gal(b1-3)GlcNAc(b1-2)[Gal(b1-3)GlcNAc(b1-6)]Man(a1-6)[Gal(b1-3)GlcNAc(b1-2)Man(a1-3)]Man(b1-4)GlcNAc(b1-4)GlcNAc
# Procedure, shortened: as §1
# [14] = target: Gal(b1-3)[Fuc(a1-4)]GlcNAc(b1-2)Man
# Procedure, shortened: as §1
# [15] = target: Gal(b1-3)[Fuc(a1-4)]GlcNAc(b1-3)Gal(b1-3)[Fuc(a1-4)]GlcNAc
# Procedure, shortened: as §1
# Gal(b1-4)Gal = target: Gal(b1-4)Gal
# Procedure, shortened: as §1
# [16] = target: Gal(b1-4)GalNAc(a1-3)[Fuc(a1-2)]Gal(b1-4)GlcNAc
# Procedure, shortened: as §1
# [17] = target: Gal(b1-4)GlcNAc(b1-2)Man(a1-3)[Gal(b1-4)GlcNAc(b1-2)Man(a1-6)][GlcNAc(b1-4)]Man(b1-4)GlcNAc(b1-4)[Fuc(a1-6)]GlcNAc
# Procedure, shortened: as §1
# [18] = target: Gal(b1-4)GlcNAc(b1-2)Man(a1-3)[GlcNAc(b1-4)][Gal(b1-4)GlcNAc(b1-2)Man(a1-6)]Man(b1-4)GlcNAc(b1-4)GlcNAc
# Procedure, shortened: as §1
# [19] = target: Gal(b1-4)GlcNAc(b1-2)Man(a1-6)[GlcNAc(b1-2)Man(a1-3)]Man(b1-4)GlcNAc(b1-4)GlcNAc
# Procedure, shortened: as §1
# [20] = target: Gal(b1-4)GlcNAc(b1-2)[Gal(b1-4)GlcNAc(b1-6)]Man(a1-6)[GlcNAc(b1-4)][Gal(b1-4)GlcNAc(b1-2)[Gal(b1-4)GlcNAc(b1-4)]Man(a1-3)]Man(b1-4)GlcNAc(b1-4)[Fuc(a1-6)]GlcNAc
# Procedure, shortened: as §1
# [21] = target: Gal(b1-4)GlcNAc(b1-3)Gal(b1-4)GlcNAc(b1-2)[Gal(b1-4)GlcNAc(b1-3)Gal(b1-4)GlcNAc(b1-6)]Man(a1-6)[Gal(b1-4)GlcNAc(b1-3)Gal(b1-4)GlcNAc(b1-2)Man(a1-3)]Man(b1-4)GlcNAc(b1-4)[Fuc(a1-6)]GlcNAc
# Procedure, shortened: as §1
# [22] = target: Gal(b1-4)GlcNAc(b1-3)GalNAc
# Procedure, shortened: as §1
# Gal3S(b1-3)GalNAc = target: Gal3S(b1-3)GalNAc
# Procedure, shortened: as §1
# Gal4S(b1-4)GlcNAc = target: Gal4S(b1-4)GlcNAc
# Procedure, shortened: as §1
# Gal6P(b1-4)GlcNAc = target: Gal6P(b1-4)GlcNAc
# Procedure, shortened: as §1
# GalNAc(b1-4)GlcNAc6S = target: GalNAc(b1-4)GlcNAc6S
# Procedure, shortened: as §1
binder,measurement,setting,value
SSR2 (Sclerotium rolfsii) (protein) MVYKITVRVYQTNPDAFFHPVEKTVWKYANGGTWSITDDQHVLTMGGSGTSGTLRFHADNGESFTATFGVHNYKRWCDIVTNLAADETGMVINQQYYSQKNREEARERQLSNYQVKNAKGRNFQIVYTEAEGNDLHANLIIG,glycan array binding signal (z-score),[1],-0.282
same,glycan array binding signal (z-score),[2],-0.273
same,glycan array binding signal (z-score),[3],-0.294
same,glycan array binding signal (z-score),[4],-0.285
same,glycan array binding signal (z-score),[5],-0.277
same,glycan array binding signal (z-score),[6],-0.275
same,glycan array binding signal (z-score),[7],-0.297
same,glycan array binding signal (z-score),[8],-0.279
same,glycan array binding signal (z-score),Fuc(b1-3)GlcNAc,-0.269
same,glycan array binding signal (z-score),Gal(a1-3)Gal(b1-4)GlcNAc,-0.292
same,glycan array binding signal (z-score),[9],-0.285
same,glycan array binding signal (z-score),[10],3.93
same,glycan array binding signal (z-score),[11],2.96
same,glycan array binding signal (z-score),[12],-0.278
same,glycan array binding signal (z-score),[13],-0.286
same,glycan array binding signal (z-score),[14],-0.286
same,glycan array binding signal (z-score),[15],-0.272
same,glycan array binding signal (z-score),Gal(b1-4)Gal,-0.288
same,glycan array binding signal (z-score),[16],-0.279
same,glycan array binding signal (z-score),[17],-0.287
same,glycan array binding signal (z-score),[18],-0.259
same,glycan array binding signal (z-score),[19],3.34
same,glycan array binding signal (z-score),[20],-0.266
same,glycan array binding signal (z-score),[21],-0.229
same,glycan array binding signal (z-score),[22],-0.281
same,glycan array binding signal (z-score),Gal3S(b1-3)GalNAc,4.27
same,glycan array binding signal (z-score),Gal4S(b1-4)GlcNAc,-0.297
same,glycan array binding signal (z-score),Gal6P(b1-4)GlcNAc,-0.287
same,glycan array binding signal (z-score),GalNAc(b1-4)GlcNAc6S,-0.294
